Among the data in PubChem BioAssay are z-score values, retold here.

Values without a mark were called inactive.

A short description of this test: change in splice reporter luminescence, either direction, cell-based, HEK293, spliceosome inhibition project, primary screen (AID 1101).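 Note: HEK293 cells carrying a splicing-competent luciferase reporter gene; test concentration not given here.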 The conditions noted are these: HEK293 splicing luciferase reporter, 24 h, higher = more signal, called active from +8 up or from −8 down.
As for `COCCOC(=O)N1C(=O)[C@@]2(c3cc(C#CC4(O)CCCCCC4)ccc31)[C@H](C(N)=O)[C@H]1C(=O)O[C@H](c3ccccc3)[C@H](c3ccccc3)N1[C@@H]2c1ccccc1OCCO`, the z-score is -1.96. Under `Cc1ccc(S[C@]2(C(=O)NCC(F)(F)F)CC(=O)N(Cc3ccccc3)[C@@H]2c2ccc(CO)cc2)cc1` stands -0.676. Under `COCCCNC(=O)[C@@]1(Sc2ccc(C)cc2)CC(=O)N(C2Cc3ccccc3C2)[C@@H]1c1ccc(CO)cc1I` stands -0.697.

Turning to `C=CC[C@]1(C(=O)N(C)C)N=C(c2ccc(OCCCO)cc2)O[C@H]1c1ccccc1N=[N+]=[N-]`, the z-score was -0.288. The result for `CCOC(=O)C1=CC[C@@H](c2ccccc2C(F)(F)F)N(S(=O)(=O)c2ccc(C)cc2)C1` reads -2.27; that for `CC(C)C(O)C1C=CC2C(=O)N(C)C(=O)C2N1N(c1ccccc1)c1ccccc1` (stereo not given), 1.06. Under `CCOC(=O)C1=CC[C@@H](c2ccc([N+](=O)[O-])cc2)N(S(=O)(=O)c2ccc(C)cc2)[C@H]1c1ccccc1` stands -0.8; under `[N-]=[N+]=NCc1ccccc1C[C@@]1(C(=O)N2CCCCC2)N=C(c2ccc(OCCCO)cc2)O[C@@H]1c1ccccc1N=[N+]=[N-]`, -0.428; under `C=C(/C(=C/C[C@@H](OC(=O)c1ccncc1)c1ccccc1OCCO)c1cc(C(=O)OC)ccc1OC)C(C)C`, -1.25.

Regarding `COCCOC(=O)N1C(=O)[C@@]2(c3cc(C#CC4(O)CCCCCC4)ccc31)[C@H](C(N)=O)[C@H]1C(=O)O[C@H](c3ccccc3)[C@H](c3ccccc3)N1[C@@H]2c1ccc(O)cc1`, the z-score is -0.538.
